Laboratory results as given in ChEMBL document CHEMBL3988442, “University of Dundee, Small-Polar-MMV Screening Library” (2021).
For some of these results: Potency and affinity values are given separately.

Columns and labels:
Set-up in all cases: scale not given: direction of the effect not stated beside the values
[1] = biological target: Protein translocase subunit SecA (Escherichia coli (strain K12)) (UniProt P10408); test: Assay to Identify E. coli SecA ATPase Inhibitors; type: functional; details: 30 µM
Protein translocase subunit SecA (Escherichia coli (strain K12)), sequence (P10408 whole entry): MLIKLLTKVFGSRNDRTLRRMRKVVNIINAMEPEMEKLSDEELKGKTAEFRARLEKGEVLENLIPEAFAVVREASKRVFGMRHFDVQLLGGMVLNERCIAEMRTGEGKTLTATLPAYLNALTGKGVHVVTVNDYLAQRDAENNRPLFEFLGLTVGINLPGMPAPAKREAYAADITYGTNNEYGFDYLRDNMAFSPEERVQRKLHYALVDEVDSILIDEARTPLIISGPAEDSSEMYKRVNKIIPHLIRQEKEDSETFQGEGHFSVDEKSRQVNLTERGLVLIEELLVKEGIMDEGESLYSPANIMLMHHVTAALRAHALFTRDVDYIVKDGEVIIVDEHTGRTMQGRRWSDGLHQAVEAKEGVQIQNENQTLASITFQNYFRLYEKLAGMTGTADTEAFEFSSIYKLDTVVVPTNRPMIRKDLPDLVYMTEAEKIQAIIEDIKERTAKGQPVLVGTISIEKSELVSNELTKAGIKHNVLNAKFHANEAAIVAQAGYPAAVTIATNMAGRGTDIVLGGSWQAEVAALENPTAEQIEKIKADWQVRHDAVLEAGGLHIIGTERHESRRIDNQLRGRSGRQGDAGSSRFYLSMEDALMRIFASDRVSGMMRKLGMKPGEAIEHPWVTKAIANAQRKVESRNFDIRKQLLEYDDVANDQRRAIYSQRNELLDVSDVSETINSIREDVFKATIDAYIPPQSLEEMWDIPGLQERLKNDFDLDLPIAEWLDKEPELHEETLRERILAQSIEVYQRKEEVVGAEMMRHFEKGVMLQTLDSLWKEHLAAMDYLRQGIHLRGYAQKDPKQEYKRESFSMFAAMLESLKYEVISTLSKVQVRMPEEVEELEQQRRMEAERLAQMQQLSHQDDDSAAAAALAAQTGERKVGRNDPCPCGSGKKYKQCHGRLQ

[2] = biological target: T1, Ubiquitin-activating enzyme e1, putative (Leishmania donovani (strain BPK282A1)) (UniProt E9BSI1); test: Leishmania donovani Ubiquitin Activating Enzyme (LdE1); type: functional; details: 30 µM
T1 sequence (whole entry): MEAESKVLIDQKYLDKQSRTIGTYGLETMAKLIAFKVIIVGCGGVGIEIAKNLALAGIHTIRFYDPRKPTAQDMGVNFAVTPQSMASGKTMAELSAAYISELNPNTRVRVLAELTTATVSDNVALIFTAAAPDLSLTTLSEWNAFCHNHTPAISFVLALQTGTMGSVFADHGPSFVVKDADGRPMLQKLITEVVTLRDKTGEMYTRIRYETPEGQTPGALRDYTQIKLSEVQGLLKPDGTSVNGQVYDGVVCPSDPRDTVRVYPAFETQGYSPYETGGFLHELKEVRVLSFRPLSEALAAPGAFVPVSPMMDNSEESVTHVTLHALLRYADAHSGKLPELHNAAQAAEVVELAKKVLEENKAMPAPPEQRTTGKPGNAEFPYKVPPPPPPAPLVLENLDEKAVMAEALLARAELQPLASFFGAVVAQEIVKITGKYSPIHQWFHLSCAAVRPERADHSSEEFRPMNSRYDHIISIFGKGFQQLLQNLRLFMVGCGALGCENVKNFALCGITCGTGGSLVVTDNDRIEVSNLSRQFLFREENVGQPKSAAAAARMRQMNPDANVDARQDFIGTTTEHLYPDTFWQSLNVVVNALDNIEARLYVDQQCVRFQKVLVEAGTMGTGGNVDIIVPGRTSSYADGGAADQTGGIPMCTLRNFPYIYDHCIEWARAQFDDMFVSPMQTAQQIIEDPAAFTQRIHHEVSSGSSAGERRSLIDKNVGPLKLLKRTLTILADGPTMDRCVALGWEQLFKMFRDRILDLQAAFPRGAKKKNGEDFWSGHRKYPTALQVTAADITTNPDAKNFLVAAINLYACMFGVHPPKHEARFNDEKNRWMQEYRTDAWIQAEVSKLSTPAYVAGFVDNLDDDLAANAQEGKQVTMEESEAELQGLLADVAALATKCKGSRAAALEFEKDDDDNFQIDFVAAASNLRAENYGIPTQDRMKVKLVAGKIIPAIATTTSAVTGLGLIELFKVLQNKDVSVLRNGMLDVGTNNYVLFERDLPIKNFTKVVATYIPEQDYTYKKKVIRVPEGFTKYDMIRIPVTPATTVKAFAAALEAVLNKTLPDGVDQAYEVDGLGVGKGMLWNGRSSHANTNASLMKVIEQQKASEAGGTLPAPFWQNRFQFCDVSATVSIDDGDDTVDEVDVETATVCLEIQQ

[3] = biological target: Sialic acid-binding Ig-like lectin 9 (Homo sapiens) (UniProt Q9Y336); test: Hs-Siglec9 ALPHAscreen SOP 20170721; details: 10 µM
Sialic acid-binding Ig-like lectin 9 (Homo sapiens), sequence (Q9Y336 whole entry): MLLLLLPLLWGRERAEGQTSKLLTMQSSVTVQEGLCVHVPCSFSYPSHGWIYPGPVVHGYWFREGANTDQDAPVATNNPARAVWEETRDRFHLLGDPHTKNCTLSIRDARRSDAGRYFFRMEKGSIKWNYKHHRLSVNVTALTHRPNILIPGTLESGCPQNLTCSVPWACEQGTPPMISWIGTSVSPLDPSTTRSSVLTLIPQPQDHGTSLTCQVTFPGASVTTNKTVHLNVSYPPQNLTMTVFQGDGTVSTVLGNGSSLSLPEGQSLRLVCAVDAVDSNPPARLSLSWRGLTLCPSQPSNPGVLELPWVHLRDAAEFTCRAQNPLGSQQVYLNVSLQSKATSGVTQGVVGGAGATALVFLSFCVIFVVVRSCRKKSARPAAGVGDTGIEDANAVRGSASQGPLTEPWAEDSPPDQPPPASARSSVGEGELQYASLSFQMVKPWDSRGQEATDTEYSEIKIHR

[4] = system: Trypanosoma cruzi; test: Trypanosoma cruzi phosphomannomutase and mannose-1-phosphate guanylyltransferase assay; type: functional; details: 10 µM
[5] = biological target: T2, Arginase-2, mitochondrial (Homo sapiens) (UniProt P78540); test: in vitro enzyme assay to detect the production of urea directly proportional to the activity of Arginase II; type: functional; details: 33.3 µM; also: in the data most compounds retested in dose-response had high values
T2 sequence (whole entry): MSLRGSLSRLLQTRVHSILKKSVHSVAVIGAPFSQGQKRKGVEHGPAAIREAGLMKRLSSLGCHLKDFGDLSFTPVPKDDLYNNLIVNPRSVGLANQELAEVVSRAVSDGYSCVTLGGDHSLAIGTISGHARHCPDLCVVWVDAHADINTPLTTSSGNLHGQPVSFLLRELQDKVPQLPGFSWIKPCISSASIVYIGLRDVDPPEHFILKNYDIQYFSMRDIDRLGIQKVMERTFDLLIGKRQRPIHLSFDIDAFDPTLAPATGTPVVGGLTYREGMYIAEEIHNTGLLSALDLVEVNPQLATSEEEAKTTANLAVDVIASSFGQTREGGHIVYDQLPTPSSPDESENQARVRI

[6] = biological target: T3, Proteasome subunit beta (Trypanosoma cruzi) (UniProt O96673); test: Trypanosoma cruzi proteasome chymotrypsin-like activity (TcProtChymo) assay.; also: in the data most compounds retested in dose-response had high values; type: functional; details: 9.37 µM
T3 sequence (whole entry): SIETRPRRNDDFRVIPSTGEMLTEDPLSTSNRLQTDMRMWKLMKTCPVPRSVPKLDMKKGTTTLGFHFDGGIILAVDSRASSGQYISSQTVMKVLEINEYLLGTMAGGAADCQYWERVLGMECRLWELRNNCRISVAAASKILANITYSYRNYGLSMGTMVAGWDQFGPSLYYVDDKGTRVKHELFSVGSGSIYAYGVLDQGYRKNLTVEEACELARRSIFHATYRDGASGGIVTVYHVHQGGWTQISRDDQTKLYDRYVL

[7] = species on record: Homo sapiens; test: To identify inhibition of the IFN signalling (Jak-Stat) pathway via expression of an eGFP reporter gene under the control of an IFN-stimulated response element (ISRE) containing MxA promoter.; type: functional; details: 30 µM
[8] = biological target: T4, Tyrosyl-tRNA synthetase, putative (Trypanosoma cruzi (strain CL Brener)) (UniProt Q4DSP6); test: Trypanosoma cruzi tyrosyl tRNA synthetase (TcYRS) _High Tyrosine SOP; type: functional; details: 30 µM; also: in the data most compounds retested in dose-response had high values
T4 sequence (whole entry): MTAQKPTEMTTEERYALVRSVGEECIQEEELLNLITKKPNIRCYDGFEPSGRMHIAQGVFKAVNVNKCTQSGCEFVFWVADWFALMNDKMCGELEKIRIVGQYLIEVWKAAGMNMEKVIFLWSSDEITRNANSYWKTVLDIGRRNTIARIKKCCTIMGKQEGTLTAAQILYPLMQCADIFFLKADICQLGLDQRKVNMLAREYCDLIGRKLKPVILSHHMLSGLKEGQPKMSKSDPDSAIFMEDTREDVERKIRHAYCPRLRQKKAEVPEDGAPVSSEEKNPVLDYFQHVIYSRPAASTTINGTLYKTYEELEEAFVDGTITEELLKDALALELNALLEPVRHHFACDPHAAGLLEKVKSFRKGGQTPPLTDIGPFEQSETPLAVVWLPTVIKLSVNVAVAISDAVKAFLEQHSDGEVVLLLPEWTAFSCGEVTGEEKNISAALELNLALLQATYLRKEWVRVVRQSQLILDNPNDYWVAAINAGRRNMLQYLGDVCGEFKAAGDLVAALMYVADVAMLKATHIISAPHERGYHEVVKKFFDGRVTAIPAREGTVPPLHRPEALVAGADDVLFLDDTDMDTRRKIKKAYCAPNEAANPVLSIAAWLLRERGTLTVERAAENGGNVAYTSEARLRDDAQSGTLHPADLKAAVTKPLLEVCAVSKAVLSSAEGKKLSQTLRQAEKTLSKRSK

[9] = biological target: T4, Tyrosyl-tRNA synthetase, putative (Trypanosoma cruzi (strain CL Brener)); test: Trypanosoma cruzi tyrosyl tRNA synthetase (TcYRS) SOP; type: functional; details: 30 µM
[10] = biological target: Chromo domain-containing protein 1 (Saccharomyces cerevisiae (strain ATCC 204508 / S288c) (Baker's yeast)) (UniProt P32657); test: ScCHD-1 Enzyme Inhibition Assay; type: functional; details: 30 µM; also: in the data most compounds retested in dose-response had high values
Chromo domain-containing protein 1 (Saccharomyces cerevisiae (strain ATCC 204508 / S288c) (Baker's yeast)), sequence (P32657 whole entry, the tested form may be a part): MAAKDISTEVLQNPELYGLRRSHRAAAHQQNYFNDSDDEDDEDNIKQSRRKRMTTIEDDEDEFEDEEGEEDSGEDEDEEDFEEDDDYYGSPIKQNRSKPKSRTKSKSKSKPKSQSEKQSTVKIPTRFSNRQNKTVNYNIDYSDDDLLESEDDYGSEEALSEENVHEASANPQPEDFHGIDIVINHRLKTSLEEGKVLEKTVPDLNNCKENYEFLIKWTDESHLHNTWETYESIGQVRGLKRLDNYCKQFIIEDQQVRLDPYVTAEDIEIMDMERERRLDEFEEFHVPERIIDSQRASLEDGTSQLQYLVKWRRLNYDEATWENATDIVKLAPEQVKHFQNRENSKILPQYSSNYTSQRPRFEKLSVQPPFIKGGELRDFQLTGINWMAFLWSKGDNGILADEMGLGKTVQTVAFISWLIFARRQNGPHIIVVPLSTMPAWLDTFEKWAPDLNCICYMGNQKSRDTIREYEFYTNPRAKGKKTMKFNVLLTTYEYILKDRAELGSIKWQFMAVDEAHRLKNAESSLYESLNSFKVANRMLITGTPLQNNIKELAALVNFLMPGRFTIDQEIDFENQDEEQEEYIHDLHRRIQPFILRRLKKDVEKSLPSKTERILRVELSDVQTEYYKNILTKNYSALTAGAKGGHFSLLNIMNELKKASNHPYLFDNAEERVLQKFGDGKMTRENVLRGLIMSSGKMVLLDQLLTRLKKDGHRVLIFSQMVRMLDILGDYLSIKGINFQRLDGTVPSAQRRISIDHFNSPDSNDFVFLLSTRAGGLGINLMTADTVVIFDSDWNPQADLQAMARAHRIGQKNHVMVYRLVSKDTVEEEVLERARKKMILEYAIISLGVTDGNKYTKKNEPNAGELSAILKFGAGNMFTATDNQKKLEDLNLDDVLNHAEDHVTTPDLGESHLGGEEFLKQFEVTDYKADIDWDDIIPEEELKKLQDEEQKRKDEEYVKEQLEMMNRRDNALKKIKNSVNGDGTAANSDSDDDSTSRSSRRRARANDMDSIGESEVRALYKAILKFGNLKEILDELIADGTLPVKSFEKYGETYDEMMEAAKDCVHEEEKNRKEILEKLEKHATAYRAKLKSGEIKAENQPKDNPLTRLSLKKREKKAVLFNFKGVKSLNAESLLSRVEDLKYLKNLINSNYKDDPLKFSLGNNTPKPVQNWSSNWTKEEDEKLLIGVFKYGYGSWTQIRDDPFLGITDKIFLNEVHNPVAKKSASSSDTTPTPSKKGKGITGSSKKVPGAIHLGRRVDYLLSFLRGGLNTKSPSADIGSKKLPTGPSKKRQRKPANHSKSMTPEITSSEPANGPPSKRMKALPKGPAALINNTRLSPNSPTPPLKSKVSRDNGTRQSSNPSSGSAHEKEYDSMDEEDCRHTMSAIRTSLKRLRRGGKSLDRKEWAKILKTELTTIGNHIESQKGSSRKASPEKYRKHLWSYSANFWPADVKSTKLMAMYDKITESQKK

Row | SMILES | Percent Effect [1] [%] | Percent Effect [2] [%] | Percent Effect [3] [%] | Percent Effect [4] [%] | Percent Effect [5] [%] | Percent Effect [6] [%] | Percent Effect [7] [%] | Percent Effect [8] [%] | Percent Effect [9] [%] | Percent Effect [10] [%]
1 | CC(Cn1cccn1)NC(=O)NCc1cccs1 (stereo not given) | -2.75 | -66.7 | 2.38 | -4.82 | 0.887 | 13 | 10.9 | 3.68 | 7.69 | -11.3
2 | Cn1ccc(CN2CCC(NC(=O)Cc3ccccc3)CC2)cc1=O | -2.78 | 5.13 | -5.06 | 6.85 | 2.87 | 6.74 | -7.1 | 7.18 | 13.2 | -3.86
3 | Cc1ncsc1-c1nnc(C2CCN(CC3CCCCC3)CC2)o1 | 1.3 | 14.7 | -11.6 | -1.97 | 0.443 | 14.8 | 25.8 | -3.17 | 5 | -21.3
4 | Cc1cncc(C2CCCN(C(=O)c3ccc(C)[nH]c3=O)C2)n1 (stereo not given) | -4.08 | 20 | 0.301 | 1.58 | -1.33 | 18.4 | -10.4 | 5.29 | 17.5 | -23.9
5 | CCn1ccnc1CNCC1CCCN1c1cccnn1 (stereo not given) | -4.44 | 2.67 | 5.47 | 0.803 | 0.444 | 1.78 | 9.51 | 6.84 | 12.8 | -8.32
6 | COCCN1C(=O)CCC12CCN(C(=O)CC1CC1)CC2 | -0.652 | -1.3 | 0.0799 | -0.938 | 2.28 | 5.75 | 11.8 | -0.966 | -15 | 0.945
7 | CN1[C@H](Cn2cccn2)C[C@@H]2CN(C(=O)Cc3cccs3)CC[C@@H]21 | -4.49 | 11.7 | -0.662 | -3.56 | -1.83 | 9.53 | 18.5 | 6.76 | 0 | -10.4
8 | Cc1ncc2c(n1)CCN(Cc1nc3ccccc3o1)C2 | -4.63 | 16 | -1.93 | 0.201 | -6.21 | 16 | -5.07 | 7.89 | 25.6 | -11
9 | CC(C)c1cc(C(=O)NCCN2CCCS2(=O)=O)n[nH]1 | -3.62 | 15.4 | 0.501 | 0.469 | 4.92 | 18 | -1.8 | -4.31 | 18.1 | -2.98
10 | O=C(NCc1nn(-c2ccccc2)c2c1CCC2)NC1CC1 | -4.01 | 2.56 | 9.31 | 0.469 | 2.05 | 2.65 | -3.46 | 1.44 | 8.43 | -1.68
11 | Cc1cccc(C(=O)N2CCCN(Cc3cnn(C)c3)CC2)n1 | -0.00911 | -5.13 | 4.36 | 1.6 | 6.15 | -6.74 | 13.4 | -0.478 | 1.21 | -3.37
12 | Cn1cnc2c1CCN(Cc1ccc(C(=O)N3CCCC3)cc1)C2 | -2.26 | 15.4 | -9.12 | 1.97 | 4.51 | 11 | 9.66 | 3.35 | 20.5 | -0.499
13 | CC(C)NC(=O)N1CCC2(C1)CN(c1ccsc1)C(=O)CN2C (stereo not given) | -2.47 | 9.09 | -13.1 | -3.41 | 5.26 | 20.6 | -8.36 | 6.84 | 10.3 | 10.4
14 | COCCN1CCCN(C(=O)NC(C)Cn2cccn2)CC1 (stereo not given) | 0.234 | 15.6 | -4.18 | -8.77 | 4.3 | 10.9 | 14.4 | 5.88 | 11.8 | -2.79
15 | COc1cc(CNC(=O)C2CC(=O)N(C(C)C)C2)ccn1 (stereo not given) | -1.79 | 10.3 | -1.27 | -1.22 | 2.05 | 12.7 | 24.4 | 3.35 | 10.8 | -3.72
16 | COc1ccc(CC(=O)N2CCCC(n3cc(C)cn3)C2)cc1F (stereo not given) | -2.21 | -2.67 | 3.32 | 0.201 | 2.66 | 4.16 | 3.46 | 2.63 | 2.56 | -4.37
17 | CCc1noc(C(C)N2CCOCC2)n1 (stereo not given) | -7.21 | 10.7 | 7.7 | 0.602 | 0.887 | 5.85 | 5.17 | 6.84 | 5.13 | -8.94
18 | COCC(=O)N1CCC2(CC1)CC(CC(=O)NC1CC1)c1ccccc12 (stereo not given) | -8.48 | -1.3 | 3.8 | -1.66 | -6.88 | -0.0883 | -8.57 | -0.526 | 5.13 | -0.682
19 | CN(C)S(=O)(=O)N1CC[C@]2(C[C@H](Oc3cccnc3)CO2)C1 | -2.88 | 14.3 | -1.9 | 1.66 | 8.91 | 23.7 | 1.15 | 11.1 | 15.4 | -4.29
20 | Cc1ccc(CC(=O)N2CCc3nnc(N(C)C)cc3C2)cn1 | 0.88 | 20.5 | -4.67 | -0.469 | 2.05 | 13.6 | 16.2 | 6.22 | 10.8 | -4.95
21 | CC(C(=O)N1CCCC1)N1CCC(c2nccn2CC2CCC2)CC1 (stereo not given) | -7.94 | 0 | -0.943 | -1.07 | 0.35 | 1.71 | 1.41 | 9.04 | 12.2 | 2.51
22 | Cc1nc(C)n(CC2CCCN2Cc2cn(-c3ccccc3)nn2)n1 (stereo not given) | -2.72 | -2.67 | 1.09 | -1 | -1.77 | 2.97 | -1.44 | 3.68 | 0 | -6.83
